Results published in PubChem BioAssay AID1159580 (chemical genetic matrix, 2015).
About 2,000 (36%) of roughly 5,500 compounds were called active. Another 18% or so got no clear call; they are omitted. Rule as the data show it: active = normalized growth mostly below about 0.91 (no sharp cut-off); inconclusive = no clear call, values can overlap the other calls; inactive = mostly above about 0.92. Some of the results follow.

Assay: chemical genetic growth profiling, strain panel (AID 1159580);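 also: tested at 20 µM; growth read once vehicle control cultures reached saturation at 30 °C; 1 = growth at the plate median or of vehicle wells; lower values mean less growth of the strain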
Conditions: S. cerevisiae deletion strains, growth OD

Measured: normalized growth

CCCN1CCC[C@@H]2Cc3nc(N)ncc3C[C@H]21
inactive: locus YAL013W, strain DEP1, hits give low values 1.02 | locus YAL040C, strain CLN3, hits give low values 1.01 | locus YCL061C, strain MRC1 (second series), hits give low values 1.01 | locus YDR363W, strain ESC2, hits give low values 0.999 | locus YER002W, strain NOP16, hits give low values 1.02 | locus YMR307W, strain GAS1, hits give low values 0.995 | locus YNL128W, strain TEP1, hits give low values 1.01 | locus YNL175C, strain NOP13, hits give low values 1.02 | locus YNL197C, strain WHI3, hits give low values 1.01 | locus YNL224C, strain SQS1, hits give low values 1.01 | locus YNL322C, strain KRE1, hits give low values 0.999 | locus YOR083W, strain WHI5 (second series), hits give low values 1.01 | locus YPL241C, strain CIN2, hits give low values 1
